From PubChem BioAssay AID449762 (Southern Research Specialized Biocontainment Screening …, 2010)
Out of some 330,000 compounds screened, about 1,900 (0.58%) were called active. Roughly 4% stayed inconclusive and do not appear here. Not all results are given here. Results with a measured potency or affinity are listed apart. A number with no mark means an inactive call. No stated cut-off is given here; in the data, inconclusive means inhibition above about 70% without an active follow-up result; inactive means below that.

Experiment: M. tuberculosis growth inhibition, HTS (AID 449762);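 further: bacterial growth assessed after seven days of incubation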
Conditions: M. tuberculosis H37Rv growth inhibition, 7H9 media; at 25 µM; active compounds read high

Compared with `COc1ccc(Nc2nc(N3CCN(C)CC3)nc3ccccc23)c(OC)c1`, `COc1ccc(Nc2nc(N3CCN(S(C)(=O)=O)CC3)nc3ccccc23)c(OC)c1` is higher in inhibition: -4.21% for the first, 2.78% for the second.

Going from `C=CCNC(=O)CN1C2CCCC1CC(NC(=O)c1ccccc1C)C2` (configuration not stated) to `CCOC(=O)N1CCC(NC(=O)c2cc(COc3ccccc3SC)on2)CC1`, the inhibition rises from -6.37% to 1.54%.

Going from `O=C(COC(=O)c1ccccc1N1C(=O)C2C3CCC(C3)C2C1=O)c1ccccc1` (configuration not stated) to `CCOC(=O)C1=NN(c2ccccc2)C(c2ccccc2)CC1=O` (configuration not stated), the inhibition rises from -3.76% to 12.7%.

Compared with `COc1cc([N+](=O)[O-])ccc1NC(=O)CN1CCc2cc(OC)c(OC)cc2C1`, `COc1ccccc1N1CCN(CC(=O)Nc2nc(C)c(C(=O)N(C)C)s2)CC1` is lower in inhibition: 6.98% for the first, 0.78% for the second.

Going from `CCOC(=O)C(NCCCCl)c1ccccc1` (configuration not stated) to `Cc1ccc(OCCCCNC(C)c2ccccc2)c(C)c1` (configuration not stated), the inhibition rises from 0.32% to 7.81%.

Compared with `COc1ccccc1OCCOCCN1CCCC1`, `COc1ccccc1OCCCCN1CCCCC1` is higher in inhibition: -4.15% for the first, 2.93% for the second.

Compared with `CCCc1cc(NC(=O)COC(=O)c2nccnc2N)n(-c2ccccc2)n1`, `CCCc1cc(NC(=O)COC(=O)c2ccc(O)cc2O)n(-c2ccccc2)n1` is lower in inhibition: 50.9% for the first, -2.82% for the second.

Going from `C=CCNC(=S)NNC(=O)CCC(O)COCCC(C)C` (configuration not stated) to `C=CCNC(=O)COc1cc(C)cc(C)c1C`, the inhibition falls from 1.2% to -2.5%.

Going from `COc1cc(/C=C2/C(=O)N(c3ccc(C)c(C)c3)N=C2C)cc([N+](=O)[O-])c1O` to `CC1=NN(c2cccc(C(=O)O)c2)C(=O)/C1=C\C=C\c1ccco1`, the inhibition rises from -4.94% to -4.32%.

Compared with `Cc1nn(C)c(C)c1CNC(=O)Nc1cccc(Cl)c1C`, `Cc1cc(C)n(-c2nc3ccccc3c(=O)n2OCC(N)=O)n1` is higher in inhibition: -2.03% for the first, 13.1% for the second.

First: Cc1ccc([N+](=O)[O-])c(NC2OC(CO)C(O)C2O)c1 (configuration not stated)
Second: Cn1nnnc1Sc1ccc(C(=O)O)cc1[N+](=O)[O-]
The inhibition of the first is lower: -2.66% for the first, 2.4% for the second.

Going from `COc1ccc(C2CC(c3ccc(Br)cc3)=NN2C(=O)c2cccnc2)cc1` (configuration not stated) to `C=CCOc1ccc(C2CC(C)=NN2c2ccccc2)cc1` (configuration not stated), the inhibition falls from 47.5% to 3.55%.

First: N#CCc1nc2ccc(S(=O)(=O)N3CCOCC3)cc2s1
Second: CN1CCN(c2nc(-c3cc4ccccc4o3)cs2)CC1
The inhibition of the first is lower: -0.38% for the first, 1.67% for the second.

Going from `Cc1ccccc1CN1CCCN(Cc2ccc(Cl)cc2)S1(=O)=O` to `O=C1c2ccccc2C(=O)N1c1ccc(Cl)cc1`, the inhibition falls from 2.25% to -5.93%.

First: CCOC(=O)c1c(NC(C)=O)sc2c1CCC(C=O)=C2Sc1ccccc1
Second: CCOC(=O)c1c(NC(=O)CCCC(=O)O)sc2c1CCC2
The inhibition of the first is higher: 6.72% for the first, 1.76% for the second.

First: COc1cccc(Cn2c(=O)ccc3ccccc32)c1
Second: O=c1c(Br)c(NCc2ccccc2)cnn1-c1ccc(F)cc1
The inhibition of the first is higher: 7.74% for the first, -5.73% for the second.

Compared with `Cc1ccc(C(=O)Nc2ccc(Oc3cccc(C(F)(F)F)c3)nc2)cc1`, `O=C(Nc1ccc(Oc2cccc(C(F)(F)F)c2)nc1)c1ccccc1` is higher in inhibition: 3.4% for the first, 14% for the second.

First: O=C1CN=CN=CN1c1ccc(Cl)cc1Cl
Second: Cc1ccc(Sc2c([N+](=O)[O-])ncn2C)cc1
The inhibition of the first is higher: 10.8% for the first, -9.59% for the second.

First: CCOC(=O)N1CCN(C(=O)C2CCC(=O)N(CCCc3ccccc3)C2)CC1 (configuration not stated)
Second: NC(=O)CSc1n[nH]c(=O)n1CCc1ccccc1
The inhibition of the first is higher: -4.71% for the first, -5.89% for the second.

First: Cc1cc(CC(C)C)n(-c2nc3ccccc3c(=O)n2OCc2ccccc2)n1
Second: Cc1cc(OC(=O)C(c2ccccc2)c2ccccc2)c([N+](=O)[O-])c(=O)[nH]1
The inhibition of the first is higher: 58.9% for the first, 1.27% for the second.

Compared with `Cc1ccc(S(=O)(=O)NCC(=O)N(CC(=O)NCC2CCCO2)c2ccc(Cl)cc2)cc1` (configuration not stated), `C[C@@H](CN1C(=O)C(=O)NC[C@@H]1Cc1ccc(O)cc1)NC(=O)Cc1ccccc1` is higher in inhibition: -3.29% for the first, -2.19% for the second.

Going from `COc1ccc(C(=O)NNC(=O)CSc2nc3c(c(=O)n(C)c(=O)n3C)n2C)cc1` to `CCOc1ccc(CCNC(=O)Cn2c(=O)c3cccn3c3cccnc32)cc1`, the inhibition falls from 1.02% to -8.95%.

Going from `COc1cc(NC(=O)C[n+]2ccc(C(=O)c3ccccc3)cc2)cc(OC)c1` to `COc1ccc2[nH]c(C)c(CCN(Cc3cccs3)C(=S)Nc3ccccc3)c2c1`, the inhibition rises from -7.81% to -7.77%.

Going from `O=C(Nc1ccc(C(F)(F)F)cc1)c1ccccc1` to `O=C(O)c1ccc(Sc2nnnn2-c2ccccc2)c([N+](=O)[O-])c1`, the inhibition rises from 0.07% to 3.58%.

First: Cn1cccc1-c1cc(C(=O)N/N=C/c2ccc(F)cc2)[nH]n1
Second: CN(Cc1ccco1)c1ncnc2ccc(-c3ccoc3)cc12
The inhibition of the first is lower: -3.95% for the first, 17.5% for the second.

Going from `Cc1sc2ncnc(N(C)Cc3ccco3)c2c1C` to `Cc1nc(Sc2ccccc2)c(C#N)c(C)c1[N+](=O)[O-]`, the inhibition rises from -1.32% to 3.11%.

Going from `Cc1ccc(N2C(=O)C3C(c4ccccc4)(C2=O)C3(c2ccccc2)c2ccccc2)cc1` (configuration not stated) to `c1ccc(CCNCCCOc2cccc3ccccc23)cc1`, the inhibition rises from 20.2% to 40.1%.

First: COc1ccc(C(=O)c2ccc(N3CCN(C4CC(=O)NC4=O)CC3)cc2)cc1F (configuration not stated)
Second: C#CCNC(=O)C1=C[C@H](c2ccc3c(c2)OCO3)C[C@H](OCc2ccc(CO)cc2)O1
The inhibition of the first is lower: 0.26% for the first, 6.55% for the second.

First: Nc1ncnc(Sc2ccccc2)c1[N+](=O)[O-]
Second: Cn1cnc([N+](=O)[O-])c1Sc1ccccc1
The inhibition of the first is higher: -0.35% for the first, -3.64% for the second.

First: CC1=NN2C(=N)/C(=C\c3cc(C)n(-c4ccccc4)c3C)C(=O)N=C2S1
Second: O=c1ccsn1Cc1ccccc1
The inhibition of the first is lower: -0.68% for the first, 2.59% for the second.

Going from `CCCCCCN1Cc2ccccc2C1` to `Nc1nc(-c2cc3ccccc3o2)cs1`, the inhibition rises from 3.68% to 27.5%.
